From PubChem BioAssay (NCI)
The panel holds about 79,000 compounds, 15% with a hit somewhere; the sample as a whole holds those more often. Cut-off read from the data, not from the text of the source: active = growth inhibition above about 70%; inactive = the rest.

Key:
[1] = NCI Yeast Anticancer Drug Screen. Data for the rad50 strain (AID 155);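 note: 0% = growth of vehicle-only cultures of the same strain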; conditions: S. cerevisiae rad50 strain growth inhibition; at 50.0 µM; stronger effect = higher value
Summary of the method: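 Relative growth inhibition (compound vs vehicle) was measured in yeast with a defined repair-gene alteration.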

[2] = NCI Yeast Anticancer Drug Screen. Data for the mec2-1 strain (AID 157); conditions: S. cerevisiae mec2-1 strain, at 50.0 µM, stronger effect = higher value
Summary of the method: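 Compounds were applied to mec2-1 yeast cells. Their growth was then compared with that of vehicle-treated cultures to give growth inhibition.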

[3] = NCI Yeast Anticancer Drug Screen. Data for the sgs1 mgt1 strain (AID 161);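 note: 0% = growth of cultures given vehicle only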; conditions: S. cerevisiae sgs1 mgt1 strain, at 50.0 µM, stronger effect = higher value
Summary of the method: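 Compounds are added to genetically altered yeast, and growth is compared with cultures given vehicle alone to give percent inhibition.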

[4] = NCI Yeast Anticancer Drug Screen. Data for the cln2 rad14 strain (AID 165);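 note: 0% = growth equal to vehicle treated cultures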; conditions: S. cerevisiae cln2 rad14 strain, at 50.0 µM, stronger effect = higher value
Summary of the method: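 Strain: cln2 rad14 yeast, altered in cell cycle control and DNA damage repair. Read-out: growth inhibition vs vehicle.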

[5] = NCI Yeast Anticancer Drug Screen. Data for the bub3 strain (AID 167); conditions: S. cerevisiae bub3 mutant strain, at 50.0 µM, stronger effect = higher value
Summary of the method: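 Screening used yeast with an engineered genetic alteration affecting cell cycle control. Compound-exposed cultures were compared with vehicle cultures, and reduced growth was taken as inhibition.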

[6] = NCI Yeast Anticancer Drug Screen. Data for the mlh1 rad18 strain (AID 175); conditions: S. cerevisiae mlh1 rad18 strain growth inhibition; at 50.0 µM; stronger effect = higher value
Summary of the method: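 A repair-deficient yeast strain is exposed to test compound, and growth is scored relative to vehicle-treated controls.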

Measured: growth inhibition

Oc1cccc2c(NC(=S)Nc3ccccc3)cccc12
inactive: [1] 37.2% | [2] 22.8% | [3] 18.2% | [4] 15.5% | [5] 39.5% | [6] 32.9%

CCCC#CCN(C(C)C)C(C)C
inactive: [1] -12.4% | [2] 1.65% | [3] -6.35% | [4] 29.2% | [5] -5.25% | [6] -7.85%

CN1N=C(c2ccccc2)C(C(c2ccccc2[N+](=O)[O-])C2C(=O)N(C)N=C2c2ccccc2)C1=O (stereo not given)
inactive: [1] 46.8% | [2] 34.6% | [3] 8.5% | [4] 3.4% | [5] -3.4% | [6] -2.1%

CCCCOC(=O)c1ccc(NC(=O)Nc2c(C)cccc2C)cc1
inactive: [1] -0.65% | [2] -4.4% | [3] 27.3% | [4] -6.2% | [5] 30.9% | [6] 25%

COc1ccc(CCNC(=O)C(Sc2ccccn2)c2ccccc2)cc1OC (stereo not given)
inactive: [1] 20.6% | [2] -29.4% | [3] 5.35% | [4] 23.1% | [5] 30.6% | [6] 27.8%

O=C(NCC1=NCCN1)c1ccccc1
inactive: [1] 2.3% | [2] -2.7% | [3] -13.7% | [4] 12% | [5] 6.45% | [6] 10.7%

Cc1cc(C)cc(Cc2ccc3ccccc3c2)c1
inactive: [1] 2.9% | [2] -3.65% | [3] -1.15% | [4] -12.3% | [5] 9.45% | [6] 8.45%

Oc1cc(O)cc(/C=C/c2ccc(O)c(O)c2)c1
inactive: [1] 5.2% | [2] -2.35% | [3] 6% | [4] 5.95% | [5] 18.4% | [6] 18.6%

CC(O)(c1ccc(Cl)cc1)c1ccc(Cl)cc1
inactive: [1] -4.05% | [2] -18.9% | [3] 1.2% | [4] -52.6% | [5] -8.75% | [6] -15.8%

CN(C)c1ccc(/C=c2\sc3nc4ccccc4n3c2=O)cc1
inactive: [1] -8.75% | [2] -32.3% | [3] -13.1% | [4] -15.3% | [5] -16.5% | [6] -21.4%

CCOC(=O)/C(I)=C/c1cc(OC)c(OC)c(OC)c1
inactive: [1] -2.2% | [2] 15.5% | [3] 4.6% | [4] 13.9% | [5] 28.2% | [6] 19.9%

O=C(O)c1ccc(C2COc3ccc(Cl)cc3C2)cc1 (stereo not given)
inactive: [1] -10.8% | [2] -19.8% | [3] -23.8% | [4] 4.7% | [5] -19.2% | [6] -24.2%

CC(=O)N1CC(C)CC2OC3(CCC4C5CCC6CC(=O)CCC6(C)C5C(=O)C4C3C)C(C)C21 (stereo not given)
inactive: [1] -0.65% | [2] -13.1% | [3] -9.15% | [4] -0.75% | [5] -5.9% | [6] -3.75%

CCCC(CN1CCCCC1)C(OC(=O)c1ccc(N)cc1)C(F)(F)F (stereo not given)
inactive: [1] -14.2% | [2] -13.7% | [3] 24.1% | [4] -30.8% | [5] 67.5% | [6] 22.4%

O=c1[nH]nc(-c2ccccc2)n1/N=C\c1ccccc1
inactive: [1] -33.1% | [2] -10.3% | [3] -15.6% | [4] -26.1% | [5] 6.15% | [6] -26%

O=C1/C(=C/c2ccc(O)cc2)CCC1CNc1ccc(Cl)cc1 (stereo not given)
inactive: [1] 14.8% | [2] 12.6% | [3] -2.6% | [4] 18.1% | [5] 5.55% | [6] 39.9%

c1ccc(N=C2SC(c3ccccc3)CN2C23CC4CC(CC(C4)C2)C3)cc1 (stereo not given)
inactive: [1] -18.4% | [2] -6.5% | [3] -38% | [4] -64.5% | [5] -1.2% | [6] -9.8%

Oc1c2cccc1Cc1cccc3c1OCCOCCOCCOCCOc1c(cccc1Cc1cccc(c1O)C3)C2
inactive: [1] 9.1% | [2] 12.8% | [3] 9.45% | [4] 13.8% | [5] 12.4% | [6] -6.05%

O=C(NC1c2ccccc2Oc2ccccc21)OCCCCl
inactive: [1] -11.2% | [2] -3.1% | [3] 2.15% | [4] -7.05% | [5] 7.8% | [6] -5.1%

c1ccc2cc3c(NC4=NCCO4)cccc3cc2c1
inactive: [1] -2.8% | [2] 5.9% | [3] -2.7% | [4] 22.4% | [5] 33.1% | [6] 16.2%
